Reference: PubChem BioAssay (NCI)
The panel holds about 83,000 compounds, 20% with a hit somewhere; the sample as a whole holds those more often.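 Plates (96-well) were seeded with cells, treated with compound at one concentration, and incubated for 48 hours before percent growth was determined.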 Values without a mark were called inactive. Activity calls are given as the source filed them. How the source made its calls: active means growth percent below 10; inactive means the rest.

Key:
Test in all cases: NCI-60 one-dose screen, 48 h (100 = growth as untreated, 0 = no growth, -100 = all killed)
Details in all cases: 10 µM unless noted
NCI-H23 lung = system: NCI-H23 lung
NCI-H226 lung = system: NCI-H226 lung
NCI-H322M lung = system: NCI-H322M lung
HOP-62 NSCLC = system: HOP-62 NSCLC
NCI-H460 lung = system: NCI-H460 lung
HOP-92 NSCLC = system: HOP-92 NSCLC
NCI-H522 lung = system: NCI-H522 lung
A549/ATCC NSCLC = system: A549/ATCC NSCLC
786-0 renal = system: 786-0 renal
COLO 205 colon = system: COLO 205 colon
DU-145 prostate = system: DU-145 prostate
K-562 leukemia = system: K-562 leukemia
MALME-3M melanoma = system: MALME-3M melanoma
MDA-MB-231 breast = system: MDA-MB-231 breast
RXF 393 renal = system: RXF 393 renal
SF-268 CNS = system: SF-268 CNS
SF-295 CNS = system: SF-295 CNS
SF-539 CNS = system: SF-539 CNS
UACC-257 melanoma = system: UACC-257 melanoma
M14 melanoma = system: M14 melanoma

| Structure (SMILES) | growth (NCI-H23 lung) | growth (NCI-H226 lung) | growth (NCI-H322M lung) | growth (HOP-62 NSCLC) | growth (NCI-H460 lung) | growth (HOP-92 NSCLC) | growth (NCI-H522 lung) | growth (A549/ATCC NSCLC) | growth (786-0 renal) | growth (COLO 205 colon) | growth (DU-145 prostate) | growth (K-562 leukemia) | growth (MALME-3M melanoma) | growth (MDA-MB-231 breast) | growth (RXF 393 renal) | growth (SF-268 CNS) | growth (SF-295 CNS) | growth (SF-539 CNS) | growth (UACC-257 melanoma) | growth (M14 melanoma) |
| --- | --- | --- | --- | --- | --- | --- | --- | --- | --- | --- | --- | --- | --- | --- | --- | --- | --- | --- | --- | --- |
| COC(=O)[C@@H](C)C[C@H](Cc1ccccc1)NC(=O)c1csc([C@@H](C[C@H](C(C)C)N(C)C(=O)[C@@H](NC(=O)[C@H]2CCCN2C)C2CC2)OC(C)=O)n1 | 23.5% | 24.1% | 50.9% | 12.2% | 3.65% (active) | -6.22% (active) | -9.59% (active) | 13.2% | 15.6% | -63.1% (active) | 8.13% (active) | 4.01% (active) | 64.2% | 6.59% (active) | 81.3% | 15.9% | 0.995% (active) | -14.6% (active) | 56.9% | 5.11% (active) |
| C[N+]12CN3CN(CN(C3)C1)C2 | 94.3% | 103% | 110% | 88% | 107% | 71% | 94.5% | 98.8% | 104% | 99.4% | 119% | 198% | 111% | 133% | 111% | 106% | 117% | 102% |  | 103% |
| COc1cc2c(cc1OCCCCn1c(-c3cccs3)nc3ccccc31)N=C[C@@H]1CCCN1C2=O | -37.9% (active) | -34.7% (active) | -30.5% (active) | 17.7% | -4.31% (active) | -64.6% (active) | -27.4% (active) | -7.19% (active) | 1.78% (active) | -73.5% (active) | 10.7% | -26.7% (active) | -77% (active) | -18.6% (active) | -60.4% (active) | -7.58% (active) | -8% (active) | -25.3% (active) |  | -46.2% (active) |
| CC[C@H](NC(=O)[C@H]1CCCCN1C)C(=O)N(C)[C@H](C[C@@H](OC(C)=O)c1nc(C(=O)N[C@@H](Cc2ccccc2)C[C@H](C)C(=O)O)cs1)C(C)C | 23% | 65.7% | 46.6% | 25.4% | 2.71% (active) | 46% | -19.9% (active) | 10.4% | 10.8% | -54.5% (active) | 0.513% (active) | 6.94% (active) | 76% | 9.34% (active) | 43.2% | 30.2% | 0.548% (active) | -12.1% (active) | 52.9% | -10.4% (active) |
| O=C(N/N=C\c1ccc(N(CCCl)CCCl)cc1Cl)c1cccnc1 | 70.5% | -48.5% (active) | 133% | 72.2% | 7.56% (active) | 74.3% | 116% | 60.4% | 66.9% | 83% | 94.4% | 82% | 116% | 85% | 82.8% | 99.1% | 59.6% | 95.3% | -10.9% (active) | 98% |
| CC1=C(CCCNS(C)(=O)=O)C2=C(C)C3(CC3)[C@@](C)(O)C(=O)C2=C1 | -35.1% (active) | -44% (active) | -3.8% (active) | -20.5% (active) | 1% (active) | -25.7% (active) | 6.89% (active) | 2.7% (active) | -17.6% (active) | -61% (active) | 4.13% (active) | 106% | -63.1% (active) | -3.41% (active) | -75.6% (active) | 8.41% (active) | 2.69% (active) | -38.6% (active) |  | -51.3% (active) |
| O=C(c1ccccc1O)c1[nH]c(Cl)c(Cl)c1-n1c(C(=O)c2ccccc2O)cc(Cl)c1Cl | -10.6% (active) | -1.5% (active) | -0.432% (active) | -9.18% (active) | 0.792% (active) | -37.6% (active) | -17.9% (active) | 3.18% (active) | -9.15% (active) | -95.7% (active) | 19.2% | 6.74% (active) | -25.5% (active) | -31.7% (active) | -19.4% (active) | 4.86% (active) | -25.5% (active) | 7.94% (active) | -24.9% (active) | -0.41% (active) |
| CC(=O)O[C@H](C[C@H](C(C)C)N(C)C(=O)[C@@H](NC(=O)[C@H]1CCCCN1C)C(C)C)c1cccc(C(=O)N[C@@H](Cc2ccccc2)C[C@H](C)C(=O)O)n1 | 32.6% | 61.6% | 40.7% | 23% | 4.27% (active) | 54.5% | -12.7% (active) | 8.55% (active) | 13.6% | -64% (active) | 0.44% (active) | 7.66% (active) | 74.3% | 11.8% | 34.5% | 23.1% | 5.65% (active) | -2.97% (active) | 48.4% | 1.68% (active) |
